NS1 inh: influenza NS1 inhibition. hit rate 0.4% among 270,000. Potency, µM (titrated, usually from 46.1 µM). AID 2326; calls by dose curve; also: actives are rising curves; nearly all actives have a fitted effect of over 50% in size
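Recovery from NS1-induced slow growth read by OD600 in budding yeast switched to galactose assay medium (pH 6.0, -URA) at 1:100 dilution. Compound 23 nl per well; the matching strain lacking NS1 serves as control.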
CHX counter: affects cycloheximide protein synthesis inhibition readout, counter-screen. cell reporter, cycloheximide protein synthesis inhibition counterscreen. max response, %. hit rate 12% among 300,000. AID 2314; in the data active = max response mostly above about 13%, no sharp cut-off; inactive = mostly below about 14%; also: read at 38.3 µM for the half of the compounds with a filed dose
Shiga toxin inh: blocks Shiga toxin action in Vero cells | hit rate 9.2% among 290,000 | inhibition, % at 38.7 µM | Vero cells, Shiga toxin protein synthesis inhibition reporter | AID 2315; in the data active = inhibition mostly above about 28%, no sharp cut-off; inactive = mostly below about 43%
AmpC detergent: AmpC beta-lactamase inhibition with detergent present; P00811; AmpC hydrolysis of nitrocefin, absorbance 480 nm, 0.01% Triton; Potency, µM (titrated, usually from 114 µM), most hits filed as inhibitors; hit rate 0.041% among 370,000; also: nearly all actives have a fitted effect of over 25% in size
Target sequence (P00811 whole entry, looked up): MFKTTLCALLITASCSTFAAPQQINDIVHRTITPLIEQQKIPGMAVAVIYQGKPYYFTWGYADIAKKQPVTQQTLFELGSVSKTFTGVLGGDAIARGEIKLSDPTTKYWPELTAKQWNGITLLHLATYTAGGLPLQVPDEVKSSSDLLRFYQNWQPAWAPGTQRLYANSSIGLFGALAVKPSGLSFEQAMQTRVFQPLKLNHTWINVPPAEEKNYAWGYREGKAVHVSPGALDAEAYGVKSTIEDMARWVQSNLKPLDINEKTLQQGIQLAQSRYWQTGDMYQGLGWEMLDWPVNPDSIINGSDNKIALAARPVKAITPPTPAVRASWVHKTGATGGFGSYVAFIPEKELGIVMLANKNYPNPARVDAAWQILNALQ
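AmpC (5.3 nM in the dispensed reagent) in 20 mM phosphate pH 7.0 with 0.01% (detergent screen) or 0.0001% Triton X-100 was preincubated with compounds for 15 min at room temperature. Nitrocefin was then added from an 800 uM solution, and hydrolysis was followed at 480 nm.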
AmpC no deterg: inhibitors of E. coli AmpC beta-lactamase without detergent; P00811; Potency, µM (highest dose often 57.1 µM), most hits filed as inhibitors; hit rate 0.52% among 330,000; AmpC nitrocefin hydrolysis, absorbance 480 nm, 0.0001% Triton; AID 485341; also: nearly all actives have a fitted effect of over 20% in size
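20 mM phosphate pH 7.0 + 0.01% (detergent screen) or 0.0001% Triton X-100; 5.3 nM AmpC reagent; cpd preinc 15 min RT; nitrocefin (800 uM stock) to start; A480 q20 s × 4 min; Activity was normalised to no-enzyme and no-compound control wells.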
Each line names hits and unclear results; the compound was inactive in the other large screens. This is one part of a sample in which hits are shown more often than they occur. Unless noted, calls follow the shape of the dose curve; as a rule, active = well fitted curve in the direction sought with a large enough effect; inconclusive = small, poorly fitted or top-dose-only effect, or another doubt; inactive = no such curve, though single readings can be large; an effect the other way counts as inactive or inconclusive.

O=C(/C(C=Nc1ccc(F)cc1)=C(/O)c1ccco1)C(F)(F)F	CHX counter 59.6, Shiga toxin inh 62.0
Cc1ccc(C)c(OCCC(=O)OCC(=O)NC(=O)NC2CCCC2)c1	none (no result: NS1 inh, CHX counter, Shiga toxin inh)
CNC(=O)c1ccc(-c2ccc(Cl)c(Cl)c2)s1	CHX counter 42, Shiga toxin inh 66 (no result: NS1 inh)
CN(C)N1C(N)=C(C#N)C(c2ccccc2)C2=C1CC(C)(C)CC2=O (stereo unspecified)	none
c1ccc(-c2nnsc2Sc2ccccn2)cc1	CHX counter 31.9, Shiga toxin inh 56.2 (no result: NS1 inh)
Cc1ccc2oc3c(c(=O)c2c1)C(c1ccccc1F)N(CCCN1CCOCC1)C3=O (stereo unspecified)	none (no result: NS1 inh, CHX counter, Shiga toxin inh, AmpC no deterg)
CCC(=O)O	none (no result: NS1 inh, AmpC detergent, AmpC no deterg)
COCCCNC(=O)CC(NS(=O)(=O)c1ccc(Cl)cc1)c1ccc(OC)cc1 (stereo unspecified)	none
CCN(CC)c1ccc(/C=N/NC(=O)CC(C)C)cc1	CHX counter 47, Shiga toxin inh 47
COc1ccc(N=Nc2c(C)n[nH]c2C)cc1	CHX counter 29, Shiga toxin inh 119
CCCc1nc2cc(CC(=O)OC)ccc2o1	CHX counter 22, AmpC detergent inconclusive
O=C(Cn1nnc(-c2ccc(OCc3ccccc3F)cc2)n1)N1CCOCC1	CHX counter 21, Shiga toxin inh active, AmpC detergent inconclusive
NS(=O)(=O)c1ccc(CCNC(=O)c2ccc3ccccc3n2)cc1	CHX counter 34, Shiga toxin inh 45
CCN(CCCn1c(SCC#N)nc2ccccc2c1=O)c1ccccc1	AmpC detergent inconclusive
O=C(Nc1ccc(-n2cnnn2)cc1)c1cn2ccccc2n1	CHX counter 22
O=C1C[C@@H](c2ccc(O[C@@H]3O[C@H](CO)[C@@H](O)[C@H](O)[C@H]3O)cc2)Oc2cc(O)ccc21	CHX counter 20, Shiga toxin inh active, AmpC detergent inconclusive
CN1C(=O)C(=O)/C(=C(/O)c2ccccc2)C1c1ccc([N+](=O)[O-])cc1 (stereo unspecified)	none
O=C(Cn1nnc(-c2ccccc2Cl)n1)N1CCN(S(=O)(=O)c2ccc(Cl)cc2)CC1	NS1 inh inconclusive, AmpC detergent inconclusive
COc1ccc(S(=O)(=O)N2CCOC2CNC(=O)C(=O)NCCc2ccccc2OC)cc1 (stereo unspecified)	AmpC detergent inconclusive
CCOC(=O)c1nn(-c2ccc(C)cc2)c(=O)cc1OCC(=O)N1CCN(c2ccccc2)CC1	none (no result: NS1 inh, CHX counter, Shiga toxin inh)
CC(Cc1cccs1)NC(=O)Nc1ccc(Cl)c(Cl)c1 (stereo unspecified)	CHX counter 44.8, Shiga toxin inh 58.8
O=C(NCC(O)c1ccccc1)Nc1cccs1 (stereo unspecified)	CHX counter 23.7
CC(C)CC1(C(=O)NCCN2CCOCC2)C=CCN1C(=O)c1ccccc1 (stereo unspecified)	none
COC(=O)c1ccc(CSc2nnc(NC(=O)C3CC(=O)N(c4ccc5c(c4)OCCO5)C3)s2)cc1 (stereo unspecified)	CHX counter 20
Cc1ccc(-c2nc3ccccc3[nH]2)s1	CHX counter 52, Shiga toxin inh 64
CC(=O)Nc1ccc(N/C(C)=C/C(=O)c2cccnc2)cc1	none
COc1ccc(CC(=O)N/N=C(\C)CC(=O)Nc2ccc(N(C)C)cc2)cc1	none
O=C(Nc1ccccc1)c1ccc(C(=O)Nc2ccccc2)nc1	Shiga toxin inh 49
Cc1ccc(C(=O)Nc2sc3c(c2C(=O)O)CCC(C)C3)o1 (stereo unspecified)	none (no result: NS1 inh, CHX counter, Shiga toxin inh, AmpC detergent)
N/C(=N\N=C\c1cccc(O)c1)c1nonc1N	CHX counter 30.8, Shiga toxin inh 59.3 (no result: NS1 inh)
Nn1c(SCC(=O)Nc2ccc(F)cc2F)nnc1-c1cccnc1	CHX counter 25
Cc1ccc(Oc2coc3cc(OCC(=O)NC4CCCCC4)ccc3c2=O)cc1	none (no result: NS1 inh, CHX counter, Shiga toxin inh, AmpC no deterg)
COc1cc(/C(C)=N/N2CCN(c3ccccc3OC)CC2)ccc1O	CHX counter 22
C=CCN=C(NC#N)SCC(=O)c1cccc(OC)c1	CHX counter 61, Shiga toxin inh 63
CC(NC(=O)c1ccccc1)C(=O)OCC(=O)c1ccc(Br)cc1 (stereo unspecified)	none
COc1cc(C(=O)NCCc2cn3ccccc3n2)cc(OC)c1OC	AmpC detergent inconclusive
CCOC(=O)C1(Cc2cccc(Cl)c2)CCCN(C(=O)C(C)(C)C)C1 (stereo unspecified)	CHX counter 27 (no result: NS1 inh)
N/C(=N\OC(=O)c1ccco1)c1cccnc1	CHX counter 34, Shiga toxin inh 109
Cc1ccccc1CSc1ncc(C#N)c(N)n1	none
NC(=S)Nc1ccc2cn[nH]c2c1	none (no result: NS1 inh)
